The results in this text go back to PubChem BioAssay (Tox21).

A short description of experiment [1]: qHTS assay for small molecules that induce genotoxicity in human embryonic kidney cells expressing luciferase-tagged ATAD5 (AID 651632). Note: nearly all actives have a fitted effect of over 15% in size. In outline: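 Test compounds were delivered by pin tool onto HEK293T reporter cells (2,000/well) expressing ATAD5 fused to luciferase. After 16 hr at 37C, 5% CO2, Amplite was added for 30 min at room temperature and luminescence was measured.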
In general terms: In qHTS, concentration-response curves come from the screen itself.

Experiment [2] is described as follows: qHTS assay for small molecule agonists of the p53 signaling pathway - cell viability (AID 651633; calls by dose curve; note: nearly all actives have a fitted effect of over 30% in size; note: potency is the fitted concentration of half-maximal effect). In outline:
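p53RE-bla cells, seeded at 4,000 per well and rested 5 h at 37 C/5% CO2, received compounds in DMSO for 16 h at 37 C. CellTiter-Glo was then added, and luminescence was read after 30 min at room temperature to gauge cytotoxicity.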

Experiment [3] in a line: qHTS assay to test for compound auto fluorescence at 590 nm (red) in HepG2 cells (AID 720674). In outline: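 Rose Bengal sodium served as the red fluorophore standard. HepG2 monolayers (overnight attachment, MEM with 10% FBS) were exposed to test compounds for 1 hr at 37 C and read at Ex 540/Em 590 nm.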
Experiment [4] is described as follows: qHTS assay to test for compound auto fluorescence at 460 nm (blue) in HEK293 cells (AID 720678). In outline: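 Blue read-out at excitation 405 nm and emission 460 nm follows overnight compound exposure of HEK293 cells at 37C in 5% CO2. Activity is given as auto fluorescence equivalency to triamterene.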
The nature of experiment [5]: qHTS assay to test for compound auto fluorescence at 590 nm (red) in HEK293 cells (AID 720679). Summed up:
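Red channel, Ex/Em 540/590nm; signal expressed as equivalency to Rose Bengal sodium. HEK293, 2,000 cells/well, 10% dialyzed FBS; 23 nL compound pinned after 4-5 hr attachment; overnight 37C/5% CO2 before reading.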

Experiment [6] is described as follows: qHTS assay to test for compound auto fluorescence at 460 nm (blue) in HepG2 cells (AID 720687). Summed up:
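Cells (2,000/well in MEM with 10% FBS) attached overnight at 37 C, then were exposed to compound or DMSO for 1 hr at 37 C, 5% CO2. Fluorescence read at Ex/Em 405/460 nm, expressed as triamterene-equivalent signal.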

The target in experiment [7] is Glucocorticoid receptor (Homo sapiens) (UniProt P04150). Kind of experiment: qHTS assay to identify small molecule agonists of the glucocorticoid receptor (GR) signaling pathway (AID 720691; active = well fitted activation curve with a large enough effect in the signal ratio in the repeat runs, not every such curve was filed as active; inconclusive = weak or mixed curves, or effect the other way; inactive = no such curve, though single readings can be large or run the other way; the % refers to the signal ratio). Summed up: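 A HeLa cervical cancer line expressing GR and a glucocorticoid response element-driven beta-lactamase gene is treated with compounds for 18 h; LiveBLAzer B/G FRET substrate is then applied and fluorescence read.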

For experiment [8] the target is unchanged. The experiment is described as follows: qHTS assay to identify small molecule antagonists of the glucocorticoid receptor (GR) signaling pathway (AID 720692; active = well fitted inhibition curve with a large enough effect in the signal ratio in the repeat runs, not every such curve was filed as active; inconclusive = weak or mixed curves, or effect the other way; inactive = no such curve, though single readings can be large or run the other way; the % refers to the signal ratio; note: potency is the fitted concentration of half-maximal effect). Summed up:
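GRE-bla HeLa line, dex-stimulated (5 nM final). Compound exposure 18 h, 37 C. Beta-lactamase FRET read after 2 h RT substrate.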

Experiment [9] in a line: qHTS assay to identify small molecule antagonists of the glucocorticoid receptor (GR) signaling pathway - cell viability counter screen (AID 720693). Note: nearly all actives have a fitted effect of over 55% in size. Note: potency is the fitted concentration of half-maximal effect.
A short description of experiment [10]: qHTS assay for identifying genotoxic compounds that show differential cytotoxicity against isogenic chicken DT40 cell lines with known DNA damage response pathways - wild type cell line (AID 743012). Note: nearly all actives have a fitted effect of over 60% in size. Note: potency is the fitted concentration of half-maximal effect. Summed up: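 300 wt DT40 cells/well; cpd (DMSO) pintool-transferred after ~0.5 h at 37 C/5% CO2; 40 h incubation; CellTiter-Glo added, 30 min RT; luminescence read.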

The nature of experiment [11]: qHTS assay to identify small molecule antagonists of the thyroid receptor (TR) signaling pathway - cell viability counter screen (AID 743064). Note: nearly all actives have a fitted effect of over 50% in size. Note: potency is the fitted concentration of half-maximal effect. Summed up:
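Rat GH3 pituitary tumor cells stably expressing two TR response elements driving luciferase were plated, rested 4 h, then dosed with library compounds and T3 (1 nM final). After 23.5 h at 37 °C, CellTiter-Fluor was added for 30 min and fluorescence recorded.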

Experiment [12] can be described thus: qHTS assay to identify small molecule antagonists of the thyroid receptor (TR) signaling pathway (AID 743065). Note: nearly all actives have a fitted effect of over 55% in size. Note: potency is the fitted concentration of half-maximal effect. Summed up: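 GH3.TRE-Luc rat pituitary cells carrying two TR response elements driving luciferase were plated for 4 h, given compound plus 1 nM T3 (final), and incubated 23.5 h at 37 C. ONE-Glo luminescence measured reporter inhibition; CellTiter-Fluor fluorescence tracked cytotoxicity.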

Experiment [13] concerns the target Estrogen receptor (Homo sapiens) (UniProt P03372). Kind of experiment: qHTS assay to identify small molecule agonists of the estrogen receptor alpha (ER-alpha) signaling pathway (AID 743075; calls by dose curve;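 note: HEK293 GripTite cells with ER-alpha and UAS-driven beta-lactamase reporter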; note: potency is the fitted concentration of half-maximal effect).
For experiment [14] the target is unchanged. The experiment is described as follows: qHTS assay to identify small molecule agonists of the estrogen receptor alpha (ER-alpha) signaling pathway using the BG1 cell line (AID 743079). Note: nearly all actives have a fitted effect of over 20% in size. Note: potency is the fitted concentration of half-maximal effect.
In experiment [15] the target is Peroxisome proliferator-activated receptor gamma (Homo sapiens) (UniProt P37231). The experiment is described as follows: qHTS assay to identify small molecule agonists of the peroxisome proliferator-activated receptor gamma (PPARg) signaling pathway (AID 743094; active = well fitted activation curve with a large enough effect in the signal ratio in the repeat runs, not every such curve was filed as active; inconclusive = weak or mixed curves, or effect the other way; inactive = no such curve, though single readings can be large or run the other way; the % refers to the signal ratio). Summed up: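 Cell-based bla reporter, HEK293H background, PPARg-driven UAS. Pre-incubation 5 h, 37C, 5% CO2. Compound 17 h, 37C. Substrate 1 h RT; fluorescence.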

Experiment [16] deals with Nuclear receptor subfamily 1 group I member 2 (Homo sapiens) (UniProt O75469). The experiment is described as follows: CYP3A4 induction through human pregnane X receptor (PXR) by small molecules, qHTS assay (AID 1346984). Note: nearly all actives have a fitted effect of over 40% in size. Note: potency is the fitted concentration of half-maximal effect. In outline:
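Human PXR activation is tracked via CYP3A4 promoter-luciferase in DPX-2 (HepG2) cells. Compounds treat cells for 24hr at 37C, and luminescence is read after One-Glo.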

Experiment [17] shares this target. The experiment is described as follows: Human pregnane X receptor (PXR) activation by small molecules, qHTS assay (AID 1346985). Note: nearly all actives have a fitted effect of over 40% in size. In outline:
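DPX-2 cells (HepG2 co-transfected with a PXR response element and a CYP3A4-promoter luciferase construct) were seeded at 2,000 per well, rested 5 hr at 37C, then exposed to DMSO-dissolved compounds for 24 hr. Activation was read as luciferase luminescence.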

A short description of experiment [18]: qHTS assay for identifying genotoxic compounds that show differential cytotoxicity against isogenic chicken DT40 cell lines with known DNA damage response pathways - Rev3 mutant cell line (AID 743014). Note: nearly all actives have a fitted effect of over 55% in size. Note: potency is the fitted concentration of half-maximal effect.
Experiment [19] can be described thus: qHTS assay for identifying genotoxic compounds that show differential cytotoxicity against isogenic chicken DT40 cell lines with known DNA damage response pathways - Rad54/Ku70 mutant cell line (AID 743015). Note: nearly all actives have a fitted effect of over 60% in size. Note: potency is the fitted concentration of half-maximal effect.
Experiment [20] is described as follows: qHTS assay to identify small molecule antagonists of the androgen receptor (AR) signaling pathway - cell viability counter screen (AID 743033; note: nearly all actives have a fitted effect of over 45% in size; note: potency is the fitted concentration of half-maximal effect).

Activity calls are given as the source filed them. Unless noted, calls come from the whole dose curve; as a rule, active = well fitted curve in the direction sought with a large enough effect in the repeat runs; inconclusive = weak or mixed curves; inactive = no such curve, though single readings can be large; an effect the other way counts as inactive or inconclusive.

Sequence of Glucocorticoid receptor (Homo sapiens) (P04150 whole entry, looked up): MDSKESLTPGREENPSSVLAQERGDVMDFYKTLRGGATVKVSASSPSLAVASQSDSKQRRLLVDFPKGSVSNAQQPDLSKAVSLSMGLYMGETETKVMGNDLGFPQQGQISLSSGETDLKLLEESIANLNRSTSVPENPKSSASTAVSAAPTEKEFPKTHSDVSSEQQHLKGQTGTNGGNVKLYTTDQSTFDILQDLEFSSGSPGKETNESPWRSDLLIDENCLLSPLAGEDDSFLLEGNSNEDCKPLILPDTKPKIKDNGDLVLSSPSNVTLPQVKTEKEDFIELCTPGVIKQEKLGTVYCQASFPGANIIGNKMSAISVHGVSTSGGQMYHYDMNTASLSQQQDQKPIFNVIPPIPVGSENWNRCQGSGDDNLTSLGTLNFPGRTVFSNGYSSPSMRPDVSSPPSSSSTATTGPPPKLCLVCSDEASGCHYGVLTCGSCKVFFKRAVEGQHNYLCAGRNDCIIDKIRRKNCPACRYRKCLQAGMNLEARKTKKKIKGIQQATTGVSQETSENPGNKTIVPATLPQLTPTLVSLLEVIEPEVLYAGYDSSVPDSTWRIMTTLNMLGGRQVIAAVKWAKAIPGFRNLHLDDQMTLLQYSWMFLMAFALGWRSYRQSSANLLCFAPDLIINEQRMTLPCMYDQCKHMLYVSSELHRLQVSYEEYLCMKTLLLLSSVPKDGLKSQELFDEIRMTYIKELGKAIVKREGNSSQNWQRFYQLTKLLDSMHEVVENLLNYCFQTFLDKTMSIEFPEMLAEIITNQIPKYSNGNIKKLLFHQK
Sequence of Peroxisome proliferator-activated receptor gamma (Homo sapiens) (P37231 whole entry, looked up): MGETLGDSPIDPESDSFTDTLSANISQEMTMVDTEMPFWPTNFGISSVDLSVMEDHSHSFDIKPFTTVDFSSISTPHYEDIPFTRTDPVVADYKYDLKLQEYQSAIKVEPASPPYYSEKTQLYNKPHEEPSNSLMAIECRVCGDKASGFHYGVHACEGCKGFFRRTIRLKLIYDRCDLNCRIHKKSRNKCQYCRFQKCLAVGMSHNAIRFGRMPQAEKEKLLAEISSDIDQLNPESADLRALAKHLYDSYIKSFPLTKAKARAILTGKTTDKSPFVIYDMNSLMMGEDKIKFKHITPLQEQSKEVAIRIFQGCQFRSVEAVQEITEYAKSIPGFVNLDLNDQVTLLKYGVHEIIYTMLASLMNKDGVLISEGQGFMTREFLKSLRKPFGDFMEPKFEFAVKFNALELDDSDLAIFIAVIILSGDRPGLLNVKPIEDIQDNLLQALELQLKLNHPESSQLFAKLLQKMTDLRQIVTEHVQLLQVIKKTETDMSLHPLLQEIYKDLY
Sequence of Estrogen receptor (Homo sapiens) (P03372 whole entry, looked up): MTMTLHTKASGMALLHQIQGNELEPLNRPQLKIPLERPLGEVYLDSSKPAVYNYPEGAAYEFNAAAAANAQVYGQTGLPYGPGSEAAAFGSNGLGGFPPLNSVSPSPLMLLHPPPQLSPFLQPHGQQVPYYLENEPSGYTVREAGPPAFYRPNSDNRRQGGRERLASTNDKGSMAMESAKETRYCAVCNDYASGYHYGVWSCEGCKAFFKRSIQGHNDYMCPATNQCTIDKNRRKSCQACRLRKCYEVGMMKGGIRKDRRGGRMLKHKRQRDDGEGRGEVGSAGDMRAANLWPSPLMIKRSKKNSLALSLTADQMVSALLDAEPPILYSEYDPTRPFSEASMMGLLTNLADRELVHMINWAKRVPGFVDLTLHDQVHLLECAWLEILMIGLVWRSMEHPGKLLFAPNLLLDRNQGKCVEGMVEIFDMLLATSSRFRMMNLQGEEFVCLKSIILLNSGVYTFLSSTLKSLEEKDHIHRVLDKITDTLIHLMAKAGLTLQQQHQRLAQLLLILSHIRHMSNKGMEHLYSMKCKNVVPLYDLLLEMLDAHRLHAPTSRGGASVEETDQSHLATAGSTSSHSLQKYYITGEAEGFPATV

Take `CCNC(C)Cc1cccc(C(F)(F)F)c1` (configuration not stated): the Potency result in experiment [1], in experiment [2], in experiment [4], in experiment [6], in [7] and in experiment [8] was “inactive” each time. The Potency result in experiment [9], in [10], in experiment [11], in experiment [12], in experiment [13] and in [14] was “inactive” in each case. The Potency result in [15], in experiment [16] and in experiment [17] was “inactive” each time. Besides, the compound was classed as inactive in experiment [3] and in experiment [5].

For the compound `O=C1CCO1`, the Potency entry in experiment [1], in [4], in [6], in [7], in [8] and in experiment [9] was “inactive” each time. In addition, the Potency entry in experiment [10], in [18], in [19], in [20], in experiment [11] and in [12] was “inactive” in each case. Moreover, the Potency entry in [13], in experiment [14], in experiment [15], in [16] and in [17] was “inactive” throughout. In addition, the outcome in experiment [5] was inactive.

In the case of `CNC(C)C(O)c1ccc(O)cc1` (configuration not stated), the Potency entry in experiment [1], in experiment [4], in [9], in experiment [19], in [20] and in [11] was “inactive” in each case. The Potency entry in experiment [12], in experiment [13], in [14], in [15], in experiment [16] and in experiment [17] was “inactive” in each case. The result in experiment [3] and in experiment [5] was inactive.

As to `CC(C)C[C@H](CN)CC(=O)O`, the Potency result in experiment [1], in [2], in [6], in [7], in experiment [8] and in experiment [9] was “inactive” in each case. Moreover, the Potency result in [10], in experiment [18], in [19], in [11], in [13] and in [15] was “inactive” in each case. The Potency result in experiment [16] and in [17] was “inactive” throughout. In addition, the compound was classed as inactive in experiment [3] and in experiment [5]. In addition, in [14], the Potency is 13.3 µM (active).

With `C[N+]1(C)CCCCC1COC(=O)C(O)(c1ccccc1)c1ccccc1` (configuration not stated), the Potency entry in [1], in experiment [4], in [6], in experiment [7], in experiment [8] and in experiment [9] was “inactive” each time. The Potency entry in experiment [19], in [16] and in [17] was “inactive” in each case. The compound was called inactive in experiment [3] and in [5].

As to `CCCC(=O)OC(C(Cl)(Cl)Cl)P(=O)(OC)OC` (configuration not stated), the Potency result in experiment [1], in experiment [2], in [4], in experiment [6], in [7] and in experiment [10] was “inactive” throughout. The Potency entry in experiment [18], in experiment [19], in experiment [20], in experiment [11], in [12] and in experiment [13] was “inactive” each time. For the same compound, the Potency result in experiment [15], in experiment [16] and in experiment [17] was “inactive” each time. Further, the call in experiment [5] was inactive. In experiment [14], the Potency is 26.6 µM (active).

Turning to `C[N+]1([O-])[C@@H]2CC[C@H]1CC(OC(=O)C(CO)c1ccccc1)C2` (some centres not stated), the Potency result in [1], in experiment [2], in experiment [4], in experiment [6], in [7] and in experiment [8] was “inactive” each time. Moreover, the Potency entry in [9], in experiment [10], in experiment [18], in experiment [19], in [20] and in experiment [11] was “inactive” each time. Also, the Potency entry in experiment [13], in experiment [14], in experiment [15], in [16] and in experiment [17] was “inactive” in each case. Besides, the result in [3] and in experiment [5] was inactive.

Take `CC(C)CCC(=O)O[C@H]1CC[C@H]2[C@@H]3CCC4=CC(=O)CC[C@]4(C)[C@H]3CC[C@]12C`: the Potency result in experiment [1], in experiment [4], in experiment [6], in [7], in experiment [18] and in experiment [19] was “inactive” throughout. The Potency entry in experiment [15], in experiment [16] and in [17] was “inactive” each time. In addition, the Potency in experiment [8] is 6.01 µM (active); in [10], 7.5 µM (active); in [11] it was 33.5 µM (active); in experiment [12], 29.8 µM (active); in [13], 4.77 µM [inconclusive] (active); in experiment [14], 0.0668 µM (active).

Take `CN(C)[C@H](Cc1ccccc1)c1ccccc1`: the compound was classed as inactive in experiment [3] and in [5]. Further, the Potency entry in experiment [4], in experiment [7], in experiment [9], in experiment [10], in [18] and in experiment [19] was “inactive” each time. Besides, the Potency result in experiment [20], in [11], in experiment [12], in [13], in experiment [14] and in experiment [15] was “inactive” throughout. In addition, the Potency result in [16] and in [17] was “inactive” throughout.

As to `O=C1Nc2ccc(Cl)cc2C(c2ccccc2Cl)=NC1O` (configuration not stated), the Potency entry in experiment [1], in experiment [2], in experiment [4], in experiment [6], in experiment [7] and in [8] was “inactive” throughout. The Potency result in experiment [9], in experiment [18], in [19], in [20], in [11] and in [12] was “inactive” each time. Also, the Potency result in experiment [13], in [14], in experiment [15] and in [17] was “inactive” in each case. For the same compound, the result in experiment [3] and in [5] was inactive.

As to `Oc1cccc[c]1[Hg][Cl]`, the Potency entry in [1], in [6] and in [16] was “inactive” each time. Moreover, the Potency in experiment [2] is 7.5 µM (active); in experiment [9], 5.35 µM (active); in experiment [10], 0.473 µM (active); in experiment [18] it was 0.75 µM (active); in experiment [19], 0.473 µM (active); in [20] it was 10.7 µM (active). For the same compound, the Potency was 0.841 µM (active) in experiment [11], 0.473 µM (active) in [12] and 6.01 µM [inconclusive] (active) in [13]. Moreover, in experiment [3], the call was inactive.

Take `CCC1(c2ccccc2)C(=O)NC(=O)N(C(=O)c2ccccc2)C1=O` (configuration not stated): in [3], the compound was called inactive. Further, the Potency result in [4], in [7], in [8], in experiment [18], in [20] and in experiment [11] was “inactive” throughout. Moreover, the Potency result in experiment [15] is “inactive”. Moreover, in experiment [16], the Potency is 28.2 µM (active).

Consider `C#CCN1CC(=O)N(COC(=O)C2C(C=C(C)C)C2(C)C)C1=O` (configuration not stated), for which the Potency entry in [1], in experiment [4], in [6], in experiment [7], in experiment [8] and in experiment [9] was “inactive” in each case. In addition, the Potency result in [10], in experiment [18], in experiment [19], in experiment [20], in experiment [11] and in experiment [12] was “inactive” each time. For the same compound, the Potency entry in experiment [13], in experiment [14], in experiment [15] and in experiment [17] was “inactive” each time. Besides, the compound was called inactive in [3] and in experiment [5].
